This is part of a sample that, as a whole, favours compounds with a hit. Of some 83,000 tested, about 20% had one in any assay.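 Values shown are percent growth following 48 h exposure of cells in 96-well plates to a single concentration of compound; below 10 was considered active.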 Unmarked numbers belong to inactive results. Calls of active or inactive are those of the source.

The assay relates to NCI-H522 lung. Briefly: NCI-60 one-dose screen, 48 h (100 = growth as untreated, 0 = no growth, -100 = all killed). The note with it: 10 µM. The protocol:
Growth inhibition of the NCI-H522 human Non-Small Cell Lung tumor cell line is measured as a screen for anti-cancer activity. Cells are grown in 96 well plates and exposed to the test compound for 48 hours. Compounds are tested at a single concentration, which is 10^-5 M for most compounds. The reported endpoint is percent growth (GI% or GIPRCNT), where numbers from 0 - 100% represent growth inhibition, and numbers from -100% - 0 represent cell death. For example, a value of 40 represents 60% growth inhibition. A value of 0 means no net growth occurred over the course of the experiment. A value of -40 indicates 40% of cells at the beginning of the experiment died by the end of the experiment. A value of -100 means all cells are dead at the end of the experiment.
NCI-60 Human Tumor Cell Lines Screen was performed using the standard one-dose NCI protocol, which is described in more detail at https://dtp.cancer.gov/discovery_development/nci-60/default.htm.
Compounds with GIPRCNT values below 10 were considered active. Activity score was based on GIPRCNT using the following formula: […]
Score is 0 for GIPRCNT values of 100 or above, 50 for GIPRCNT values of 0, and 100 for GIPRCNT values of -100.
Regarding `CC12CCC3(CCC(=O)NCCCNc4ccnc5cc(Cl)ccc45)[C@@](C)(OO[C@]3(C)O1)O2`, the growth was -50.4% (active). In the case of `C[C@H]1[C@@H](Oc2ccc(-c3cn(-c4ccnc5cc(Cl)ccc45)nn3)cc2)O[C@@H]2OC3(C)CC[C@H]4[C@H](C)CC[C@@H]1[C@@]24OO3` it was 2.18% (active); in that of `CC(=O)Oc1ccccc1C(=O)[Se]C(=NC(C)C)NC(C)C`, -97% (active). For the compound `CCOC(=O)C1=C(Nc2ccccc2)C(=O)OC12C(=O)Nc1ccccc12` (stereo not given), the growth was 96.5%. In the case of `COc1cc(OC)c(/C=C/C(=O)c2nc3ccccc3n2Cc2ccc(F)cc2)c(OC)c1` it was 79.6%. To `CC[C@]12C=CCN3CC[C@@]4(c5ccc(OC)cc5N(C)[C@H]4[C@@](O)(C(=O)OC)[C@@H]1OC(=O)CCCC[P+](c1ccc(OC)cc1)(c1ccc(OC)cc1)c1ccc(OC)cc1)[C@@H]32` belongs -81.9% (active); to `O=C(/C=C/c1ccco1)c1nc2ccccc2n1Cc1ccc(Br)cc1`, 4.59% (active). For the compound `CCOP(=O)(OCC)C(NC(C)=O)C(=O)SCCN` (stereo not given), the growth was 98.7%. To `O=C(/C=C/c1ccc(Cl)cc1Cl)c1nc2ccccc2n1Cc1ccc(F)cc1` belongs 76.2%. `C[C@H]1[C@H](OC(=O)CCC(=O)N(CCCc2cn(-c3ccc([N+](=O)[O-])cc3)nn2)CCNc2ccnc3cc(Cl)ccc23)O[C@@H]2OC3(C)CC[C@H]4[C@H](C)CC[C@@H]1[C@@]24OO3`: the growth was 5.13% (active). Consider `CC[C@]12C=CCN3CC[C@@]4(c5ccc(OC)cc5N(C)[C@H]4[C@@](O)(C(=O)OC)[C@@H]1OC(=O)CCC[P+](c1ccc(F)cc1)(c1ccc(F)cc1)c1ccc(F)cc1)[C@@H]32`, for which the growth is -17.7% (active). To `CC[C@]12C=CCN3CC[C@@]4(c5ccc(OC)cc5N(C)[C@H]4[C@@](O)(C(=O)OC)[C@@H]1OC(=O)CCC[P+](C1CCCCC1)(C1CCCCC1)C1CCCCC1)[C@@H]32` belongs -82.2% (active). In the case of `C=CC[Se]C(=O)c1ccc(C(=O)[Se]CC=C)s1` it was -95.5% (active). To `COP(=O)(CC(F)(F)C(F)(F)F)OC` belongs -71.5% (active); to `COC(=O)CCn1c(-c2ccc(-n3cc(-c4ccc(O[C@H]5O[C@@H]6OC7(C)CC[C@H]8[C@H](C)CC[C@@H]([C@H]5C)[C@@]68OO7)cc4)nn3)cc2)nc2ccccc21`, -22.8% (active); to `CC(C)C[C@H](NC(=O)CNC(=O)C[C@H]1O[C@@H]2OC3(C)CC[C@H]4[C@H](C)CC[C@@H]([C@H]1C)[C@@]24OO3)B(O)O`, -73.8% (active). In the case of `CCOP(=O)(CC(F)(F)C(F)(F)F)OCC`, the growth was -77.3% (active). Consider `O=C(/C=C/c1ccccc1)c1nc2ccccc2n1Cc1ccc(F)cc1`, for which the growth was -33% (active).

On to `O=C(NC([Se])=NC1CCCCC1)c1ccccc1`, for which the growth is -30.9% (active). In the case of `CC(=C\C(=O)Oc1ccc2c3c1OC1C(O)CCC4(O)C(C2)N(CC2CCC2)CCC314)/C=C1\CCCc2ccccc21` (stereo not given) it was 47.2%.

For `C[C@H]1[C@H](OC(=O)CCC(=O)Nc2cnccn2)O[C@@H]2OC3(C)CC[C@H]4[C@H](C)CC[C@@H]1[C@@]24OO3`, the growth was -13.6% (active). With `Cc1ccc2[nH]c(=S)n(-c3ccc(F)cc3)c(=O)c2c1`, the growth is 97.9%. Regarding `O=C(NCCCCC(c1ccc(F)cc1)c1ccc(F)cc1)Nc1ccc([N+](=O)[O-])c(C(F)(F)F)c1`, the growth was -16.9% (active). In the case of `O=C(/C=C/c1ccccc1Cl)c1nc2ccccc2n1Cc1ccc(F)cc1` it was -81.2% (active); in that of `CC1=C(COCCOC(=O)c2ccc(S(=O)(=O)F)cc2)C2=C(C)C3(CC3)[C@@](C)(O)C(=O)C2=C1`, -72.2% (active); in that of `O=C(/C=C/c1ccc(Cl)cc1Cl)c1nc2ccccc2n1Cc1ccc(Br)cc1`, 88.2%. To `C=CCN=C([Se])NC(=O)c1ccc2c(c1)OCO2` belongs 105%; to `CC(=O)Oc1ccccc1C(=O)NC([Se])=NC1CCCCC1`, -95.7% (active). For the compound `CC12OOC(C)(OO1)C2CCC(=O)NCCCNc1ccnc2cc(Cl)ccc12` (stereo not given), the growth is -77.8% (active). `CC12OOC(C)(OO1)C2CCC(=O)OCCNc1ccnc2cc(Cl)ccc12` (stereo not given): the growth is -79.2% (active). In the case of `O=C(/C=C/c1ccc(F)cc1)c1nc2ccccc2n1Cc1ccc(Br)cc1` it was -64% (active).

With `COc1ccc2cc([C@H](C)C(=O)[Se]CCC#N)ccc2c1`, the growth is -95.6% (active). In the case of `COC(=O)c1ccc(-n2cc(CCCN(CCNc3ccnc4cc(Cl)ccc34)C(=O)CCC(=O)O[C@@H]3O[C@@H]4OC5(C)CC[C@H]6[C@H](C)CC[C@@H]([C@H]3C)[C@@]46OO5)nn2)cc1` it was 7.38% (active). In the case of `O=C(/C=C/c1cccc(Br)c1)c1nc2ccccc2n1Cc1ccc(F)cc1` it was 59.4%; in that of `O=C(/C=C/c1ccccc1)c1nc2ccccc2n1Cc1ccc(Br)cc1`, -73.8% (active).

As for `O=C(NC([Se])=NC1CCCCC1)c1ccc2c(c1)OCO2`, the growth is 42.1%.

Turning to `CC[C@@]12CC(C(=O)OC)=C3Nc4cc5c(cc4[C@@]34CCN(C[C@H]3O[C@H]31)[C@@H]24)[C@@H]1[C@H](O5)[C@@H](O)[C@@]2(CC)CC(C(=O)OC)=C3Nc4cc(OC)ccc4[C@@]34CCN1[C@@H]24`, the growth is 2.96% (active). In the case of `COCCOCCOCCOc1ccc(-n2cc(CCCN(CCNc3ccnc4cc(Cl)ccc34)C(=O)CCC(=O)O[C@@H]3O[C@@H]4OC5(C)CC[C@H]6[C@H](C)CC[C@@H]([C@H]3C)[C@@]46OO5)nn2)cc1` it was 1.23% (active).

In the case of `C[C@H]1[C@H](OC(=O)CCC(=O)N(CCCc2cn(-c3ccc(C#N)cc3)nn2)CCNc2ccnc3cc(Cl)ccc23)O[C@@H]2OC3(C)CC[C@H]4[C@H](C)CC[C@@H]1[C@@]24OO3`, the growth is 7.88% (active). In the case of `C#CC[Se]C(=O)c1ccc2n[se]nc2c1` it was 51.9%.

For the origin of these results see PubChem BioAssay (NCI).
